Experimental data published in the supplement of paper PMC11634586.
Where a name gives a salt, the structure may show the parent alone.

What follows are molecules tested on NCI-H1688 (assay: inhibition of cell viability relative to untreated control (fraction); higher = stronger growth inhibition, active = 0.5 or more). Conditions: 30 µM; 24 h.
Outline: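 Values are inhibition of cell viability expressed as a fraction, derived from viability normalised to untreated cells. NCI-H1688 small cell lung cancer cells in 96-well plates were exposed to a natural compound library (TargetMol) at 30 µM for 24 h at 37°C with 5% CO2, and Cell Counting Kit-8 absorbance at 450 nm was then read.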

**Q.** For `CC[C@H](C)C(=O)O[C@H]1C[C@@H](C)C=C2C=C[C@H](C)[C@H](CC[C@@H]3C[C@@H](O)CC(=O)O3)[C@H]21` [Lovastatin], which “inhibition of cell viability” value is on record?
**A.** 0.836 (active)

**Q.** How did the “inhibition of cell viability” value turn out when `COC(=O)/C=C/c1ccc(O)cc1` [Methyl 4-hydroxycinnamate] was run?
**A.** -0.109 (inactive)

**Q.** How did the “inhibition of cell viability” value turn out when `Nc1ccccc1C(=O)CC(N)C(=O)O` (configuration not stated) [Kynurenine] was run?
**A.** -0.292 (inactive)

**Q.** Which “inhibition of cell viability” value does the source give for `COc1ccc(C(C)=O)c(O)c1` [Paeonol] here?
**A.** 0.0334 (inactive)

**Q.** How did the “inhibition of cell viability” value turn out when `C[C@H](CC[C@@H](O[C@@H]1O[C@H](CO[C@@H]2O[C@H](CO)[C@@H](O)[C@H](O)[C@H]2O)[C@@H](O)[C@H](O)[C@H]1O[C@@H]1O[C@H](CO)[C@@H](O)[C@H](O)[C@H]1O)C(C)(C)O)[C@H]1CC[C@@]2(C)[C@@H]3CC=C4[C@@H](CC[C@H](O[C@@H]5O[C@H](CO[C@@H]6O[C@H](CO)[C@@H](O)[C@H](O)[C@H]6O)[C@@H](O)[C@H](O)[C@H]5O)C4(C)C)[C@]3(C)[C@H](O)C[C@]12C` [Mogroside V] was run?
**A.** 0.121 (inactive)

**Q.** For `COc1ccc(CCC(=O)c2c(O)cc(O[C@@H]3O[C@H](CO)[C@@H](O)[C@H](O)[C@H]3O[C@@H]3O[C@@H](C)[C@H](O)[C@@H](O)[C@H]3O)cc2O)cc1O` [Neohesperidin Dihydrochalcone (Nhdc)], which “inhibition of cell viability” value is on record?
**A.** -0.0245 (inactive)

**Q.** How did the “inhibition of cell viability” value turn out when `OC[C@@H](O)[C@@H](O)CO` [Erythritol] was run?
**A.** 0.038 (inactive)

**Q.** With `COc1cc(OC)c2ccc(=O)oc2c1` [Citropten] as the molecule, how does the “inhibition of cell viability” value read?
**A.** -0.00623 (inactive)

**Q.** How did the “inhibition of cell viability” value turn out when `N[C@H]1C(O)O[C@H](CO)[C@@H](O)[C@@H]1O` (some centres not stated) [Glucosamine sulfate] was run?
**A.** 0.381 (inactive)

**Q.** Which “inhibition of cell viability” value does the source give for `COc1cc2c(=O)c(-c3ccc(O)cc3)coc2cc1O[C@@H]1O[C@H](CO)[C@@H](O)[C@H](O)[C@H]1O` [Glycitin] here?
**A.** 0.491 (inactive)

**Q.** How did the “inhibition of cell viability” value turn out when `COC(=O)C1=CC[C@@]23CC[C@@H]([C@@](C)(/C=C/C=C(\C)C(=O)O)OC2=O)[C@@]3(OC(C)=O)CC1` [Pseudolaric Acid B] was run?
**A.** 0.813 (active)

**Q.** For `O=c1oc2c(O)c(O)cc3c(=O)oc4c(O)c(O)cc1c4c23` [Ellagic acid], which “inhibition of cell viability” value is on record?
**A.** -0.099 (inactive)

**Q.** Which “inhibition of cell viability” value does the source give for `C[C@@H]1O[C@@H](Oc2c(-c3cc(O)c(O)c(O)c3)oc3cc(O)cc(O)c3c2=O)[C@H](O)[C@H](O)[C@H]1O` [Myricetrin] here?
**A.** -0.141 (inactive)

**Q.** `N[C@@H](Cc1cc(I)c(O)c(I)c1)C(=O)O` [3,5-Diiodotyrosine Dihydrate] was tested. Which “inhibition of cell viability” value did it give?
**A.** 0.24 (inactive)

**Q.** `COc1cc(C(C)=O)ccc1O` [Acetovanillone] was tested. Which “inhibition of cell viability” value did it give?
**A.** 0.213 (inactive)

**Q.** For `Cc1cc2nc3c(=O)[nH]c(=O)nc-3n(C[C@H](O)[C@H](O)[C@H](O)CO)c2cc1C` [Riboflavin], which “inhibition of cell viability” value is on record?
**A.** 0.284 (inactive)

**Q.** Which “inhibition of cell viability” value does the source give for `COc1cc(-c2oc3cc(O)cc(O)c3c(=O)c2O)ccc1O` [Isorhamnetin] here?
**A.** -0.0139 (inactive)

**Q.** For `C[C@@H]1O[C@@H](O[C@@H]2[C@@H](O)[C@H](OCCc3ccc(O)c(O)c3)O[C@H](CO[C@@H]3O[C@H](CO)[C@@H](O)[C@H](O)[C@H]3O)[C@H]2OC(=O)/C=C/c2ccc(O)c(O)c2)[C@H](O)[C@H](O)[C@H]1O` [Echinacoside], which “inhibition of cell viability” value is on record?
**A.** 0.128 (inactive)

**Q.** Which “inhibition of cell viability” value does the source give for `N[C@@H](CCC(=O)N[C@@H](CS)C(=O)NCC(=O)O)C(=O)O` [Glutathione] here?
**A.** -0.00752 (inactive)

**Q.** How did the “inhibition of cell viability” value turn out when `O=C(O)[C@]1(O)C[C@@H](O)[C@@H](O)[C@H](O)C1` [Quinic acid] was run?
**A.** 0.126 (inactive)

**Q.** For `Cc1ncc(CSSCc2cnc(C)c(O)c2CO)c(CO)c1O` [Pyrithioxin], which “inhibition of cell viability” value is on record?
**A.** 0.0153 (inactive)

**Q.** How did the “inhibition of cell viability” value turn out when `C=CC1=C(C)/C(=C/c2[nH]c(Cc3[nH]c(/C=C4\NC(=O)C(C)=C4C=C)c(C)c3CCC(=O)O)c(CCC(=O)O)c2C)NC1=O` [Bilirubin] was run?
**A.** 0.0432 (inactive)

**Q.** `O=c1c(-c2ccc(O[C@@H]3O[C@H](CO)[C@@H](O)[C@H](O)[C@H]3O)cc2)coc2cc(O)cc(O)c12` [Sophoricoside] was tested. Which “inhibition of cell viability” value did it give?
**A.** 0.495 (inactive)

**Q.** With `N[C@@H](Cc1c[nH]c2ccccc12)C(=O)O` [L-Tryptophan] as the molecule, how does the “inhibition of cell viability” value read?
**A.** -0.199 (inactive)

**Q.** Which “inhibition of cell viability” value does the source give for `C[N+](C)(C)CC(O)CC(=O)[O-]` (stereo not drawn) [L(-)-Carnitine] here?
**A.** 0.123 (inactive)

**Q.** For `CC1(C)[C@@H](O[C@H]2O[C@H](C(=O)O)[C@@H](O)[C@H](O)[C@H]2O[C@@H]2O[C@H](C(=O)O)[C@@H](O)[C@H](O)[C@H]2O)CC[C@]2(C)[C@H]3C(=O)C=C4[C@@H]5C[C@@](C)(C(=O)O)CC[C@]5(C)CC[C@@]4(C)[C@]3(C)CC[C@@H]12` [Monoammonium glycyrrhizinate], which “inhibition of cell viability” value is on record?
**A.** 0.346 (inactive)

**Q.** How did the “inhibition of cell viability” value turn out when `O=C(O)[C@H]1O[C@@H](Oc2cc3oc(-c4ccc(O)cc4)cc(=O)c3c(O)c2O)[C@H](O)[C@@H](O)[C@@H]1O` [Scutellarin] was run?
**A.** -0.14 (inactive)

**Q.** Which “inhibition of cell viability” value does the source give for `O=c1[nH]cnc2nc[nH]c12` [6-Hydroxypurine] here?
**A.** -0.00202 (inactive)

**Q.** With `COc1ccc([C@@H]2CC(=O)c3c(O)cc(O)cc3O2)cc1O` [Hesperetin] as the molecule, how does the “inhibition of cell viability” value read?
**A.** -0.0748 (inactive)

**Q.** `Cc1coc2c1C(=O)C(=O)c1c-2ccc2c1CCCC2(C)C` [Tanshinone IIA] was tested. Which “inhibition of cell viability” value did it give?
**A.** 0.958 (active)

**Q.** Which “inhibition of cell viability” value does the source give for `COc1cc(O)c2c(c1)C(=O)c1cc(C)cc(O)c1C2=O` [Rheochrysidin] here?
**A.** 0.0809 (inactive)

**Q.** `COc1cc2c(c(OC)c1OC)-c1c(cc3c(c1OC)OCO3)CC(C)C(C)C2` (configuration not stated) [Schizandrin B] was tested. Which “inhibition of cell viability” value did it give?
**A.** -0.0395 (inactive)

**Q.** Which “inhibition of cell viability” value does the source give for `C=CCc1ccc(O)c(OC)c1` [Eugenol] here?
**A.** -0.184 (inactive)

**Q.** `O=C(O)c1cc(=O)[nH]c(=O)[nH]1` [Orotic acid] was tested. Which “inhibition of cell viability” value did it give?
**A.** -0.0262 (inactive)

**Q.** With `OC[C@H]1O[C@@H](OCCc2ccc(O)cc2)[C@H](O)[C@@H](O)[C@@H]1O` [Salidroside] as the molecule, how does the “inhibition of cell viability” value read?
**A.** -0.0108 (inactive)

**Q.** How did the “inhibition of cell viability” value turn out when `COc1cc2c(cc1OC)[C@@H]1Cc3ccc(OC)c(OC)c3CN1CC2` [Tetrahydropalmatine] was run?
**A.** 0.242 (inactive)

**Q.** `O=C(O)c1cc(O)c2c(c1)[C@H]([C@H]1c3cc(C(=O)O)cc(O)c3C(=O)c3c(O[C@@H]4O[C@H](CO)[C@@H](O)[C@H](O)[C@H]4O)cccc31)c1cccc(O[C@@H]3O[C@H](CO)[C@@H](O)[C@H](O)[C@H]3O)c1C2=O` [Sennoside A] was tested. Which “inhibition of cell viability” value did it give?
**A.** 0.0197 (inactive)
